According to PubChem BioAssay AID434994 (NMMLSC, 2010):
This is one part of the list. Calls of active or inactive are those of the source.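 How the source made its calls: active means superoxide signal below 65% of the plate average of sample wells; inactive means the rest.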

Experiment: retest of yeast aging ROS inhibitors – cherry picked compounds, confirmation (AID 434994);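 further: cells aged with compound for 7 days at 30 degrees C before staining; 100% equals mean DHE fluorescence of all compound wells on the plate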
Conditions: S. cerevisiae aging, superoxide DHE fluorescence; at 10 µM; active compounds read low

**Q.** For `CCn1c2ccccc2c2cc(NC(=O)CNC)ccc21`, which superoxide response (% of plate) is on record?
**A.** 107% (inactive)

**Q.** With `CC(=O)NC1=NN(C(C)=O)C(C)(CCS(=O)(=O)c2ccc(Cl)c(Cl)c2)S1` (configuration not stated) as the molecule, how does the superoxide response (% of plate) read?
**A.** 101% (inactive)

**Q.** With `O=C(CSCc1ccccc1)Nc1ccccc1` as the molecule, how does the superoxide response (% of plate) read?
**A.** 107% (inactive)

**Q.** For `COc1ccc(C)cc1S(=O)(=O)Nc1cccc(Cl)c1Cl`, which superoxide response (% of plate) is on record?
**A.** 96.3% (inactive)

**Q.** For `CC1CCCN(S(=O)(=O)c2ccc(C(=O)Nc3nnc(-c4ccncc4)o3)cc2)C1` (configuration not stated), which superoxide response (% of plate) is on record?
**A.** 111% (inactive)

**Q.** Which superoxide response (% of plate) does the source give for `Cc1ccc(-c2nnc(Nc3ccc(C(=O)N(C)C)cc3)c3ccccc23)cc1S(N)(=O)=O` here?
**A.** 107% (inactive)

**Q.** For `Cc1ccc2cccc(S(=O)(=O)N3CCN(c4ccccc4F)CC3)c2n1`, which superoxide response (% of plate) is on record?
**A.** 119% (inactive)

**Q.** With `CSc1ncc(Cl)c(C(=O)Nc2cc(C)ccc2C)n1` as the molecule, how does the superoxide response (% of plate) read?
**A.** 95.3% (inactive)

**Q.** Which superoxide response (% of plate) does the source give for `CC(=O)C[C@@H](O)CC(=O)[C@H]1OC(=O)CCCCCCc2ccccc21` here?
**A.** 103% (inactive)

**Q.** With `Cc1ccc(NC(=O)Cn2nc(C)c3ccccc3c2=O)c(C)c1` as the molecule, how does the superoxide response (% of plate) read?
**A.** 114% (inactive)

**Q.** Which superoxide response (% of plate) does the source give for `CSc1sc(C(=O)NNC(=O)c2ccc(Cl)cc2)c2c1C=CCC2` here?
**A.** 104% (inactive)

**Q.** With `O=C(Nc1ccc(Br)cn1)c1ccc([N+](=O)[O-])cc1Cl` as the molecule, how does the superoxide response (% of plate) read?
**A.** 96.2% (inactive)

**Q.** Which superoxide response (% of plate) does the source give for `O=C(O)C1CCCN1S(=O)(=O)c1ccc(Br)cc1` (configuration not stated) here?
**A.** 105% (inactive)

**Q.** For `Cc1ccc(-c2nn(C(C)(C)C)c3ncnc(N)c23)cc1`, which superoxide response (% of plate) is on record?
**A.** 42.9% (active)

**Q.** Which superoxide response (% of plate) does the source give for `CC(C)NC(=O)/C(C#N)=C\c1ccc(N(C)C)c(Br)c1` here?
**A.** 88.1% (inactive)

**Q.** Which superoxide response (% of plate) does the source give for `CCN(CC)C(=O)CSc1nnc(-c2cccc(OC)c2)o1` here?
**A.** 113% (inactive)

**Q.** Which superoxide response (% of plate) does the source give for `O=C(CSc1ccc(-c2ccc(-n3cccn3)cc2)nn1)Nc1ccc([N+](=O)[O-])cc1` here?
**A.** 95.7% (inactive)

**Q.** Which superoxide response (% of plate) does the source give for `COc1cc(-c2nnn(CC(=O)NCc3ccccc3)n2)cc(OC)c1OC` here?
**A.** 100% (inactive)

**Q.** With `Cc1ccc(C23CC4CC(CC(C(=O)NCC(=O)O)(C4)C2)C3)cc1` as the molecule, how does the superoxide response (% of plate) read?
**A.** 106% (inactive)

**Q.** For `CCN(CC)c1ccc(NC(=O)CN2CCN(c3ccccn3)CC2)cc1`, which superoxide response (% of plate) is on record?
**A.** 101% (inactive)

**Q.** Which superoxide response (% of plate) does the source give for `O=C(Nc1ccccc1N1CCCC1)c1ccc2ccccc2c1` here?
**A.** 95.3% (inactive)

**Q.** Which superoxide response (% of plate) does the source give for `CN1CCN(c2cc3c(cc2F)c(=O)c(C(=O)O)cn3CCF)CC1` here?
**A.** 116% (inactive)
